# In article PMC7862700, “An all-to-all approach to the identification of sequence-specific readers for epigenetic DNA modifications on cytosine”:
# Legend:
# Assay in all cases: DAPPL (digital affinity profiling via proximity ligation, sequencing); 10 mM Tris-HCl pH 7.5, 50 mM NaCl, 1 mM DTT, 4% glycerol, room temperature, 30 min; GST-TFs on glutathione beads, 16-mer random dsDNA library, 0.1% formaldehyde crosslink after washing; high values mean tight binding
# FLI1 = biological target: T1, FLI1 (Homo sapiens, UniProt Q01543 1-452); settings: protein: recombinant; tags: N-terminal GST; dsDNA, one strand shown
# T1 sequence: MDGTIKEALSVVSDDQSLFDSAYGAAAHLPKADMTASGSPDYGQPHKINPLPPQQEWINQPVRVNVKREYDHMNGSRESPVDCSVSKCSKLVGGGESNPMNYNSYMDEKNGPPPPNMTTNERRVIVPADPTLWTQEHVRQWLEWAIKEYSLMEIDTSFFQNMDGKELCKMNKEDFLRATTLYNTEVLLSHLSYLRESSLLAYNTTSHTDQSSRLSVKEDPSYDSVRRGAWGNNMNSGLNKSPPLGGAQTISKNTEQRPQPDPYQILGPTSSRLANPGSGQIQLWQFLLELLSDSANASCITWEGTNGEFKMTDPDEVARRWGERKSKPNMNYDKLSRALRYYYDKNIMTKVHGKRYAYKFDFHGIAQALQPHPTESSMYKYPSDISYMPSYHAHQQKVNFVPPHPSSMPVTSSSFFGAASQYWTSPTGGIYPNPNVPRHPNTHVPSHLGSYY
# How it was run: (§1)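 Human transcription factors fused to GST were expressed in yeast, captured on glutathione beads, given DNA barcodes and pooled with a GST-only negative control. Pools were incubated with 200 nmole of a 16-mer random double-stranded DNA library in Tris/NaCl/DTT/glycerol buffer at room temperature for 30 min. They were then washed, crosslinked with 0.1% formaldehyde, proximity-ligated (BsaI/T4 ligase, 1 h, 37 °C), PCR-amplified and sequenced on an Illumina NextSeq500. Binding signal is each 6-mer's read frequency for a factor divided by its frequency for the GST control.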
# ELK1 = biological target: T2, ELK1 (Homo sapiens, UniProt P19419 1-428); settings: protein: recombinant; tags: N-terminal GST; dsDNA, one strand shown
# T2 sequence: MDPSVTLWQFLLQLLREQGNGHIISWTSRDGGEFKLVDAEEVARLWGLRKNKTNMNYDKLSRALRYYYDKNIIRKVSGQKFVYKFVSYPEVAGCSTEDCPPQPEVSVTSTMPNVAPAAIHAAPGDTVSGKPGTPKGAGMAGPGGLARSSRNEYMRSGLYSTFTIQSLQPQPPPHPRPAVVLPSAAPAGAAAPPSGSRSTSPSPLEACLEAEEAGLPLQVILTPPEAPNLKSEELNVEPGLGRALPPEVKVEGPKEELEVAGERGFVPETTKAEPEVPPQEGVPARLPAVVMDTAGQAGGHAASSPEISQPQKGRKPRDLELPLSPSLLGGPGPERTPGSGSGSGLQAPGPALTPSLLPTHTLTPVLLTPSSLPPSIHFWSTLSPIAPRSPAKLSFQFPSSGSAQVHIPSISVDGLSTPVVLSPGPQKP
# How it was run: as §1
# GABPA = biological target: T3, GABPA (Homo sapiens, UniProt Q06546 1-454); settings: protein: recombinant; tags: N-terminal GST; dsDNA, one strand shown
# T3 sequence: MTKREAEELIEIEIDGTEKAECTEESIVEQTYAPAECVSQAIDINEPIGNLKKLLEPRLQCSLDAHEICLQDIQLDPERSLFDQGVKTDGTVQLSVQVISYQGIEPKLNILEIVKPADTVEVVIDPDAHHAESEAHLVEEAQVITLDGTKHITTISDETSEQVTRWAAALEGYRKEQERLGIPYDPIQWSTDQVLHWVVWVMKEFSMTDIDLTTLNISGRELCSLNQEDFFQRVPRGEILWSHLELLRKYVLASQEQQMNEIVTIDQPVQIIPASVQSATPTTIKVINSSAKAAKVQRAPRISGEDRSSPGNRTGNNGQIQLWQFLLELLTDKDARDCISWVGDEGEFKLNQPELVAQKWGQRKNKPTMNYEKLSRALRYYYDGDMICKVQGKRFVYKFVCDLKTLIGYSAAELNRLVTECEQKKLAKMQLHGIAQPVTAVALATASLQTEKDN
# How it was run: as §1
# ERG = biological target: T4, ERG (Homo sapiens, UniProt P11308 1-479); settings: protein: recombinant; tags: N-terminal GST; dsDNA, one strand shown
# T4 sequence: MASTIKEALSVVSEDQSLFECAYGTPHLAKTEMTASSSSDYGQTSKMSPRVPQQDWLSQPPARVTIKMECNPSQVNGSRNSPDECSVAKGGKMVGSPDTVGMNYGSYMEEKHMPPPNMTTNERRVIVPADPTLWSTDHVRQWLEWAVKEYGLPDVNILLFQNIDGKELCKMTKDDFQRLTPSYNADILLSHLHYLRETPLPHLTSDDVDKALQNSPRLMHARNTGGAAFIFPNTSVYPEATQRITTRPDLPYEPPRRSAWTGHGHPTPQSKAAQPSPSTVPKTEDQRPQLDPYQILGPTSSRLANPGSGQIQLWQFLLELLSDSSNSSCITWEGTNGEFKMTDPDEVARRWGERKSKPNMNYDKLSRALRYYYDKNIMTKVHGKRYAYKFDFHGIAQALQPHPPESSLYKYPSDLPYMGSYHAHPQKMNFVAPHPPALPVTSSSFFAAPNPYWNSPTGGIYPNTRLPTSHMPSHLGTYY
# How it was run: as §1
# ELF1 = ELF1 (Homo sapiens, UniProt P32519 1-619); settings: protein: recombinant; tags: N-terminal GST; dsDNA, one strand shown
# ELF1, sequence (P32519 whole entry): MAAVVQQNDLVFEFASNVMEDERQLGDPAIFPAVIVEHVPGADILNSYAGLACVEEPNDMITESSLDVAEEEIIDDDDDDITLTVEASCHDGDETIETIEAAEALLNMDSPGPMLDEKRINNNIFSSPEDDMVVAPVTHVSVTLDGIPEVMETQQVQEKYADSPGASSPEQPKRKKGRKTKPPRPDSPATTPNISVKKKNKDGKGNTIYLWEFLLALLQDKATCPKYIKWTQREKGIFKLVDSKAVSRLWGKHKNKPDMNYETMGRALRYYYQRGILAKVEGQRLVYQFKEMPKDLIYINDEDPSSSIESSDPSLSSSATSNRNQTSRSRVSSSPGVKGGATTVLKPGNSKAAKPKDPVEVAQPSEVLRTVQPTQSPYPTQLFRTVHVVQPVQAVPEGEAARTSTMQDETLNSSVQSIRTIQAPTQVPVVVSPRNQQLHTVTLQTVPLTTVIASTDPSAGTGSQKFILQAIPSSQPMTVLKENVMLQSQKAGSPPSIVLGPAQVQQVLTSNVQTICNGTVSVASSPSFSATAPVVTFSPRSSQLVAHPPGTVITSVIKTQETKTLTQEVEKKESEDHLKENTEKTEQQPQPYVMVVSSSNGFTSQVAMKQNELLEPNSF
# How it was run: as §1
# EHF = biological target: T5, EHF (Homo sapiens, UniProt Q9NZC4 1-300); settings: protein: recombinant; tags: N-terminal GST; dsDNA, one strand shown
# T5 sequence: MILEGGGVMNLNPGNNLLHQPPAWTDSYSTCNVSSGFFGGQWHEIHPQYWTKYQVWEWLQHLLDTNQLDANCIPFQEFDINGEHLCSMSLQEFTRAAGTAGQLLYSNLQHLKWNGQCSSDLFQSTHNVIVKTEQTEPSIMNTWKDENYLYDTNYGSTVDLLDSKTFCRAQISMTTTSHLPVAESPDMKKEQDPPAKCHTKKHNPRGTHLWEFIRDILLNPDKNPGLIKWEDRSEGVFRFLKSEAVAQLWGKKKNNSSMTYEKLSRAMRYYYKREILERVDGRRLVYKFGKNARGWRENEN
# How it was run: as §1
# SPI1 = SPI1 (Homo sapiens, UniProt P17947 1-270); settings: protein: recombinant; tags: N-terminal GST; dsDNA, one strand shown
# How it was run: as §1
# SPIB = SPIB (Homo sapiens, UniProt Q01892 1-262); settings: protein: recombinant; tags: N-terminal GST; dsDNA, one strand shown
# SPIB, sequence (Q01892 whole entry): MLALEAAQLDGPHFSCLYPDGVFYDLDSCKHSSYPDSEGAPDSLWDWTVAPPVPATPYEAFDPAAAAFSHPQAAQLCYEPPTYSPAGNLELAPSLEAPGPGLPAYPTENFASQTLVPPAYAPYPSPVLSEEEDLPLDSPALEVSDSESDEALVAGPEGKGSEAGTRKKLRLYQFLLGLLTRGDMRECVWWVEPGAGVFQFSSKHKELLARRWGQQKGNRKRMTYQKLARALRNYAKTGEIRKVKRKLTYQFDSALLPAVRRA
# How it was run: as §1
# ELK3 = biological target: T6, ELK3 (Homo sapiens, UniProt P41970 1-407); settings: protein: recombinant; tags: N-terminal GST; dsDNA, one strand shown
# T6 sequence: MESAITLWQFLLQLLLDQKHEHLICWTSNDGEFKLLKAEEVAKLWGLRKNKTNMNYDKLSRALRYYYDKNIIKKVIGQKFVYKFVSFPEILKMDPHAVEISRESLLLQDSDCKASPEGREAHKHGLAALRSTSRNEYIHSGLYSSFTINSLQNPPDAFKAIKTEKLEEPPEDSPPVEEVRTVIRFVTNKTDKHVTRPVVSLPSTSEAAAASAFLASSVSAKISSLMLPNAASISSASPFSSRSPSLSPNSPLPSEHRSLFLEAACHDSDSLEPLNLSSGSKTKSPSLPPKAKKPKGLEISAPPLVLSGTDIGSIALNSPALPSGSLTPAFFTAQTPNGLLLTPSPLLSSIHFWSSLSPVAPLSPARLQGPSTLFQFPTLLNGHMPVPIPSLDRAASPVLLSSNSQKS
# How it was run: as §1
# FEV = biological target: T7, FEV (Homo sapiens, UniProt Q99581 1-238); settings: protein: recombinant; tags: N-terminal GST; dsDNA, one strand shown
# T7 sequence: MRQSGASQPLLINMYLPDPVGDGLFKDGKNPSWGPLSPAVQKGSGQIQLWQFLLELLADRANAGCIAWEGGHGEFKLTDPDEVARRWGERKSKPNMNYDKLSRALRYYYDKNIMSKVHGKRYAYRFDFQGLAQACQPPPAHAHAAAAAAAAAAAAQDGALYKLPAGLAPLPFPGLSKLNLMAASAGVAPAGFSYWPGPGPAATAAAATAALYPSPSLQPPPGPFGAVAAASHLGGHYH
# How it was run: as §1
# ETV5 = ETV5 (Homo sapiens, UniProt P41161 1-510); settings: protein: recombinant; tags: N-terminal GST; dsDNA, one strand shown
# ETV5, sequence (P41161 whole entry): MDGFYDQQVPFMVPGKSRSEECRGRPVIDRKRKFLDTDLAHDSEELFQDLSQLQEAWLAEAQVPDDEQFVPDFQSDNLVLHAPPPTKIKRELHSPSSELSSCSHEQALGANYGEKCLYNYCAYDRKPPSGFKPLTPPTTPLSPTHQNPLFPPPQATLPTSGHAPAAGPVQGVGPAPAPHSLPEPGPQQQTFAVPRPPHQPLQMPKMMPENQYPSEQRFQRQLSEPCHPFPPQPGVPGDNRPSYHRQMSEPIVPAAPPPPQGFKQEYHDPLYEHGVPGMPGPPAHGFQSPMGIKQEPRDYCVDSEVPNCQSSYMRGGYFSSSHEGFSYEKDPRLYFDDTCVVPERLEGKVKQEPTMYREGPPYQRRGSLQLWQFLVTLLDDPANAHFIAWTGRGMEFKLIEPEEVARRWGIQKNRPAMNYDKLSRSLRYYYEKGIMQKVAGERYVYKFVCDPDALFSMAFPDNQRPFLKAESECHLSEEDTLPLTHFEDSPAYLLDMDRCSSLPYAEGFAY
# How it was run: as §1
# HSF1 = HSF1 (Homo sapiens, UniProt Q00613 1-529); settings: protein: recombinant; tags: N-terminal GST; chain copies: 3; dsDNA, one strand shown
# HSF1, sequence (Q00613 whole entry): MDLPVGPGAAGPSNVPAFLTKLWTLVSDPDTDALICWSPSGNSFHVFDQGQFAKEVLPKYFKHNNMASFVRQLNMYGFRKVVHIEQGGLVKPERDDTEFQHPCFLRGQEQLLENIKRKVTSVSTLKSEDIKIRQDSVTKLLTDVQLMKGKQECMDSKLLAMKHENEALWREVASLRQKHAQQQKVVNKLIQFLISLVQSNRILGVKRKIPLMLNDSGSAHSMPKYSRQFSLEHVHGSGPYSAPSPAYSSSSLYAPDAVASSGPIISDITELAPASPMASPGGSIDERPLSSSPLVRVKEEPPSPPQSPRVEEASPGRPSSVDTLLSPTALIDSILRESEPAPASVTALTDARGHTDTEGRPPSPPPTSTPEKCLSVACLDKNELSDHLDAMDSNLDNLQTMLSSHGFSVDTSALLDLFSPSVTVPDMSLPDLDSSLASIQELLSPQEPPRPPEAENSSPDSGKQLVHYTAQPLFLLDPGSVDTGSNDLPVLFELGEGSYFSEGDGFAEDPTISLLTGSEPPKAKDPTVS
# How it was run: as §1
# SPIC = biological target: T8, SPIC (Homo sapiens, UniProt Q8N5J4 1-248); settings: protein: recombinant; tags: N-terminal GST; dsDNA, one strand shown
# T8 sequence: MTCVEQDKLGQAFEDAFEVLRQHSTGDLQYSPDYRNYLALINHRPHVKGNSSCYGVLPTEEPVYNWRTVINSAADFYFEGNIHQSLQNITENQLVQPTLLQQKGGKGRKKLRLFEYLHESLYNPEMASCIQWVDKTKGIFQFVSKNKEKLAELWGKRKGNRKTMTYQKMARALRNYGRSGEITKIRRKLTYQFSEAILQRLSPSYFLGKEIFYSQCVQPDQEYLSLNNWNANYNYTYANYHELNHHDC
# How it was run: as §1
# ELF4 = ELF4 (Homo sapiens, UniProt Q99607 1-663); settings: protein: recombinant; tags: N-terminal GST; dsDNA, one strand shown
# ELF4, sequence (Q99607 whole entry): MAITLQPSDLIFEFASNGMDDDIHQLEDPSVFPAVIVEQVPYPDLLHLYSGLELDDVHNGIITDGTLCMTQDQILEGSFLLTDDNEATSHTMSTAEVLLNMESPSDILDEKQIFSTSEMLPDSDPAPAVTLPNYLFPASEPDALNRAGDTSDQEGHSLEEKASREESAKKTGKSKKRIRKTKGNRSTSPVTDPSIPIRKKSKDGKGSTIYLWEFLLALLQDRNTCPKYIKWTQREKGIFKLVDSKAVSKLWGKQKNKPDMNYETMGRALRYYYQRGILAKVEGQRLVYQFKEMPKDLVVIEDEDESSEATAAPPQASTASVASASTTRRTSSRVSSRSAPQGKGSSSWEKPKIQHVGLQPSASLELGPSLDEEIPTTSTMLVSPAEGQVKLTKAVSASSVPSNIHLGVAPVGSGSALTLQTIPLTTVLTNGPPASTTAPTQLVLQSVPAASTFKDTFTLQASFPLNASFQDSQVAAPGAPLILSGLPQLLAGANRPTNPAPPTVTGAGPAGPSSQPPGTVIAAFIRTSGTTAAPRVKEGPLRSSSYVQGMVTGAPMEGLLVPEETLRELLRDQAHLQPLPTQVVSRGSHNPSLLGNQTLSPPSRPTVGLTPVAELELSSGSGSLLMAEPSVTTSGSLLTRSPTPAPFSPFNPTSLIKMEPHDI
# How it was run: as §1
# ELK4 = biological target: T9, ELK4 (Homo sapiens, UniProt P28324-2 1-405); settings: protein: recombinant; tags: N-terminal GST; dsDNA, one strand shown
# T9 sequence: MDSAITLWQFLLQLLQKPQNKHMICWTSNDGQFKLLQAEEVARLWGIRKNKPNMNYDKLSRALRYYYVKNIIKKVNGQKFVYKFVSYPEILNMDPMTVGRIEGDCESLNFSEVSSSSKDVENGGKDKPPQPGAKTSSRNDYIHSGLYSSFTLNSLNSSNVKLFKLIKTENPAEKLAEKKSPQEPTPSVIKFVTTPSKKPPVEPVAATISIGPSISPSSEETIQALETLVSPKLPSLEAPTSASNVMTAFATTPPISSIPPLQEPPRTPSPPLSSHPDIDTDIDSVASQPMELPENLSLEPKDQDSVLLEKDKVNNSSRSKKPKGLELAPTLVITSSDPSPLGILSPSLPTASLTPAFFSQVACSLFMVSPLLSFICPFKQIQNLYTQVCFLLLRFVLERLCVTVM
# How it was run: as §1
# ETV2 = biological target: T10, ETV2 (Homo sapiens, UniProt O00321 1-342); settings: protein: recombinant; tags: N-terminal GST; dsDNA, one strand shown
# T10 sequence: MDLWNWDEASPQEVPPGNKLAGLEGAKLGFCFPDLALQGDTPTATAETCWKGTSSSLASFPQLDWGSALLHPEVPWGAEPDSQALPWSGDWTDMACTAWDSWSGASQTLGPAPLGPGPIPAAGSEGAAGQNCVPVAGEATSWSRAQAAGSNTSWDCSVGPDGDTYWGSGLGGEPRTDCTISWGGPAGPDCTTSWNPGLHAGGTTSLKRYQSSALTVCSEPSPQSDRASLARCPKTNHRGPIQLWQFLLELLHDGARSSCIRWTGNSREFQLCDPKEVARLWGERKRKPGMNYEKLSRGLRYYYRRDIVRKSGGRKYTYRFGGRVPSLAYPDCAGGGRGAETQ
# How it was run: as §1
# ELF3 = biological target: T11, ELF3 (Homo sapiens, UniProt P78545 1-371); settings: protein: recombinant; tags: N-terminal GST; dsDNA, one strand shown
# T11 sequence: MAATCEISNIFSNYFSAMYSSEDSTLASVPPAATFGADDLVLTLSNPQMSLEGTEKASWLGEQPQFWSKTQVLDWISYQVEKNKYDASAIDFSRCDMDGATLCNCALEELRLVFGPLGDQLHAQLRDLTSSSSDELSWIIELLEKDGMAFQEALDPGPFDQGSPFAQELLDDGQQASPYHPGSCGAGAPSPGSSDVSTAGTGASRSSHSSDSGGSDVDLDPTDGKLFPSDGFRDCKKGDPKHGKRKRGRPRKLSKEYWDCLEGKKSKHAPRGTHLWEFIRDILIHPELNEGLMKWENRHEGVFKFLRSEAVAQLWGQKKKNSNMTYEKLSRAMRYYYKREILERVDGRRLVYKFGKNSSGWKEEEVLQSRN
# How it was run: as §1
# CRX = CRX (Homo sapiens, UniProt O43186 1-299); settings: protein: recombinant; tags: N-terminal GST; dsDNA, one strand shown
# CRX, sequence (O43186 whole entry): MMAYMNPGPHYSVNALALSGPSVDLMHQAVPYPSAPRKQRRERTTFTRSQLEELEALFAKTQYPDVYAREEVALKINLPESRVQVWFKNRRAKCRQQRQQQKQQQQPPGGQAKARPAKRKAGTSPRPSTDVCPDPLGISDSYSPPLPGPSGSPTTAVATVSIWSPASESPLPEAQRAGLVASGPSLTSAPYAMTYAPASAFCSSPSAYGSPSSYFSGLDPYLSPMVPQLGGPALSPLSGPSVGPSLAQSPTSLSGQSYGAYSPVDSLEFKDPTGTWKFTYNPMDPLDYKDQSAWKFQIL
# How it was run: as §1
# ETV1 = ETV1 (Homo sapiens, UniProt P50549 1-477); settings: protein: recombinant; tags: N-terminal GST; dsDNA, one strand shown
# ETV1, sequence (P50549 whole entry): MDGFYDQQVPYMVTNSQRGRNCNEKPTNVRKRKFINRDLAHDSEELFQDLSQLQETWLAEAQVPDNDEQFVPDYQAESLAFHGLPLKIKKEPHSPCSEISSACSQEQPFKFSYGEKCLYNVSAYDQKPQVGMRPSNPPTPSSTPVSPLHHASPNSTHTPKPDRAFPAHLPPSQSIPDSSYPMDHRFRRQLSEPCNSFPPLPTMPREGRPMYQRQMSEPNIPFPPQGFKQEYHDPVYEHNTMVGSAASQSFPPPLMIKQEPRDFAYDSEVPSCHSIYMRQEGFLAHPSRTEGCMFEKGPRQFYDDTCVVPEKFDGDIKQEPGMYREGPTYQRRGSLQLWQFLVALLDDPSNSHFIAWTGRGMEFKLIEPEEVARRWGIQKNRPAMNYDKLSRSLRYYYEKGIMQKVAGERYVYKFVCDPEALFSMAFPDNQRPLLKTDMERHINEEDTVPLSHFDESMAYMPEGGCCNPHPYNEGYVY
# How it was run: as §1
sequence,measurement,setting,value
ATATTA,binding signal,FLI1,"1.08 fold enrichment (6-mer frequency, TF over GST control)"
same,binding signal,ELK1,"1.11 fold enrichment (6-mer frequency, TF over GST control)"
same,binding signal,GABPA,"1.12 fold enrichment (6-mer frequency, TF over GST control)"
same,binding signal,ERG,"1.09 fold enrichment (6-mer frequency, TF over GST control)"
same,binding signal,ELF1,"1.16 fold enrichment (6-mer frequency, TF over GST control)"
same,binding signal,EHF,"1.08 fold enrichment (6-mer frequency, TF over GST control)"
same,binding signal,SPI1,"1.03 fold enrichment (6-mer frequency, TF over GST control)"
same,binding signal,SPIB,"1.16 fold enrichment (6-mer frequency, TF over GST control)"
same,binding signal,ELK3,"1.13 fold enrichment (6-mer frequency, TF over GST control)"
same,binding signal,FEV,"1.07 fold enrichment (6-mer frequency, TF over GST control)"
same,binding signal,ETV5,"1.14 fold enrichment (6-mer frequency, TF over GST control)"
same,binding signal,HSF1,"1.35 fold enrichment (6-mer frequency, TF over GST control)"
same,binding signal,SPIC,"1.23 fold enrichment (6-mer frequency, TF over GST control)"
same,binding signal,ELF4,"1.13 fold enrichment (6-mer frequency, TF over GST control)"
same,binding signal,ELK4,"1.16 fold enrichment (6-mer frequency, TF over GST control)"
same,binding signal,ETV2,"1.13 fold enrichment (6-mer frequency, TF over GST control)"
same,binding signal,ELF3,"1.21 fold enrichment (6-mer frequency, TF over GST control)"
same,binding signal,CRX,"1.8 fold enrichment (6-mer frequency, TF over GST control)"
same,binding signal,ETV1,"1.17 fold enrichment (6-mer frequency, TF over GST control)"
